Measurements from PubChem BioAssay (NCATS).
Inconclusive results are not listed. Calls of active or inactive are those of the source. Unless noted, the call rests on the fitted dose curve; in most records, active means well fitted curve in the direction sought with a large enough effect; inconclusive means small, poorly fitted or top-dose-only effect, or another doubt; inactive means no such curve, though single readings can be large; an effect the other way counts as inactive or inconclusive.

Experiments:
[1] = AP1 Signaling Pathway (AID 357; active means well fitted curve in either direction with a large enough effect, not every such curve was filed as active;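 further: ME-180 reporter cells stimulated with EGF at its EC50 level; on the % scale 0 is the no-effect control and ±100 the full control effect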); details: ME-180 AP-1-bla reporter, EGF-induced, beta-lactamase ratio, 5 h; at 38 µM (top of the series)
Summary of the method: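 Titration-series screen for positive or negative modulators of EC50 EGF-induced signaling in ME-180 cells carrying an AP-1-driven beta-lactamase reporter. After 5 hours at 37 degrees Celsius, CCF4 460nm/530nm emission ratio gave %Activity; AC50 values derived.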

[2] = target: Cytochrome P450 1A2 (Homo sapiens) (UniProt P05177); assay: p450-cyp1a2 (AID 410; calls by dose curve;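 further: -100% = full effect of reference inhibitor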); details: recombinant CYP1A2, luciferin-ME demethylation, luminescence; series mostly up to 57 µM
Sequence of Cytochrome P450 1A2 (Homo sapiens) (P05177 whole entry, looked up): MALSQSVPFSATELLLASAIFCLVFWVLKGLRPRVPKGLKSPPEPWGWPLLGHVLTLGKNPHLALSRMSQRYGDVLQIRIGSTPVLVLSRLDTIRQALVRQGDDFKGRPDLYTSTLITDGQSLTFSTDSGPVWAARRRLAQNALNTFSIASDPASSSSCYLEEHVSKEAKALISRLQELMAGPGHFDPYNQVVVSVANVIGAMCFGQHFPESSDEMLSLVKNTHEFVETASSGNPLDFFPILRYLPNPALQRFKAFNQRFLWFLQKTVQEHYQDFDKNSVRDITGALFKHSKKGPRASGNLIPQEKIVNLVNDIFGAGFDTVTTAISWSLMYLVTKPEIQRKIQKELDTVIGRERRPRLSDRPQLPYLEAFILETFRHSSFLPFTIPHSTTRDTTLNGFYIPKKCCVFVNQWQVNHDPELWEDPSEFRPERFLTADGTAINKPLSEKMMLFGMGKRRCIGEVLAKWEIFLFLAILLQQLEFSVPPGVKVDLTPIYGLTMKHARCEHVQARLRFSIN
Summary of the method: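 20nM CYP1A2 with 100uM Luciferin-ME (at Km) in 100mM KPO4; compound preincubated 10 min, NADPH regeneration added, 60 min at room temperature. Luciferin quantified by luminescence after detection reagent; normalized to 57 uM furafylline.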

[3] = NFAT Signaling Pathway (AID 444; active means well fitted curve in either direction with a large enough effect, not every such curve was filed as active;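 further: carbachol stimulus at about its EC50 of 1 µM final; on the % scale 0 is the no-effect control and ±100 the full control effect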); details: Jurkat NFAT-bla M1, carbachol, beta-lactamase ratio, 5 h; at 38 µM (top of the series)
Summary of the method: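 Jurkat cells carrying an NFAT-driven β-lactamase reporter and co-transfected muscarinic M1 receptor were treated with compound plus carbachol (1 uM final, an EC50 level) for 5 h at 37 °C. CCF4 loading followed for 1 h at RT; 460/530 nm ratio gave %activity.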

[4] = Stat Signaling Pathway (AID 446; active means well fitted curve in either direction with a large enough effect, not every such curve was filed as active;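 further: ME-180 cervical cancer cells given 40 pM IL-6 alongside compound; SIE-controlled beta-lactamase reporter measured as 460/530 nm FRET emission ratio; on the % scale 0 is the no-effect control and ±100 the full control effect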); details: ME-180 (cervical carcinoma) SIE beta-lactamase reporter, IL-6 stimulated, 5 h; at 38 µM (top of the series)
Summary of the method: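 IL-6/STAT signaling read in ME-180 cells via an SIE beta-lactamase reporter. Stimulus was 40 pM IL-6 (its AC50) for 5 hrs, so both activation and inhibition register.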

[5] = target: Glucocorticoid receptor (Homo sapiens) (UniProt P04150); assay: GR-EFC Redistribution (AID 451; calls by dose curve; further: potency means the concentration at half of the fitted maximal effect); details: CHO-K1 GR-EFC translocation, beta-gal luminescence, 2 h
Sequence of Glucocorticoid receptor (Homo sapiens) (P04150 whole entry, looked up, the tested form may be a part): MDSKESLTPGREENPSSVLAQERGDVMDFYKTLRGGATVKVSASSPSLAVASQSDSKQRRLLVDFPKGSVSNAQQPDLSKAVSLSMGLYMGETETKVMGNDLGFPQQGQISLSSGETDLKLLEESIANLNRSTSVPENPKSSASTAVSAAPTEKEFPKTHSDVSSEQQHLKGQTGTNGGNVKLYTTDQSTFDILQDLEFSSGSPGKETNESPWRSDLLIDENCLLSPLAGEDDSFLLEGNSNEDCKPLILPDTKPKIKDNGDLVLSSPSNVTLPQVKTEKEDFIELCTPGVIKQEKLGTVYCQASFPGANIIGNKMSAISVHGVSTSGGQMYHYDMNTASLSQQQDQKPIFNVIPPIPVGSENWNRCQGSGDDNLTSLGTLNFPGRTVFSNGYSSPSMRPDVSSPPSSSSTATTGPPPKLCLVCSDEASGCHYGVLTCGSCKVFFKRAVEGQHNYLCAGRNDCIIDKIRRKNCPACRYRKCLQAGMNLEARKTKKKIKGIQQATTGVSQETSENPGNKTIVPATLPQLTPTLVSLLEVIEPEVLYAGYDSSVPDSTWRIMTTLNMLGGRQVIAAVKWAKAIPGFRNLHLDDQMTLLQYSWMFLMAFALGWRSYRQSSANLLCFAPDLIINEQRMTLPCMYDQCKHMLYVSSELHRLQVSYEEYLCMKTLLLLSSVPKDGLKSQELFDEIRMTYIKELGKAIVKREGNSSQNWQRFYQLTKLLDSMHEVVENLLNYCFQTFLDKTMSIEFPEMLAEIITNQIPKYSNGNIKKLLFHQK
Summary of the method: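 CHO-K1 cells stably expressing nuclear-localized β-gal enzyme acceptor and GR fused C-terminally to the enzyme donor fragment; ligand-driven nuclear translocation restores β-gal by complementation. Compounds titrated up to 46 uM final, 2 h at 37 °C; luminescence read.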

[6] = target: Mitogen-activated protein kinase 10 (Mus musculus) (UniProt Q61831); assay: JNK3 AlphaScreen Assay (AID 530; active means well fitted curve in either direction with a large enough effect, not every such curve was filed as active;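 further: kinase came from lysate of stimulated human HepG2 cells; signal reports phosphorylation of biotinylated GST-cJun 1-79 at Ser73 with 10 µM ATP; on the % scale 0 is the no-effect control and ±100 the full control effect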); details: JNK3 lysate, c-Jun phosphorylation; series mostly up to 57.1 µM
Summary of the method: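 Inhibitors reduce antibody binding to phosphorylated biotin-cJun, lowering AlphaScreen luminescence. Lysates from HepG2 cells pre-activated by IL-1beta plus TNF-alpha supplied JNK3; compounds were titrated.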

[7] = target: 3',5'-cyclic-AMP phosphodiesterase 4B (Homo sapiens) (UniProt Q07343); assay: qHTS Assay for Inhibitors of PDE-IV (AID 607; active means well fitted activation curve with a large enough effect in the main read-out, with a control signal flat, not every such curve was filed as active; further: % of control where 0% means no effect); details: HEK293 ACTOne CNG channel cells, membrane potential fluorescence; series mostly up to 22.9 µM
Sequence of 3',5'-cyclic-AMP phosphodiesterase 4B (Homo sapiens) (Q07343 whole entry, looked up): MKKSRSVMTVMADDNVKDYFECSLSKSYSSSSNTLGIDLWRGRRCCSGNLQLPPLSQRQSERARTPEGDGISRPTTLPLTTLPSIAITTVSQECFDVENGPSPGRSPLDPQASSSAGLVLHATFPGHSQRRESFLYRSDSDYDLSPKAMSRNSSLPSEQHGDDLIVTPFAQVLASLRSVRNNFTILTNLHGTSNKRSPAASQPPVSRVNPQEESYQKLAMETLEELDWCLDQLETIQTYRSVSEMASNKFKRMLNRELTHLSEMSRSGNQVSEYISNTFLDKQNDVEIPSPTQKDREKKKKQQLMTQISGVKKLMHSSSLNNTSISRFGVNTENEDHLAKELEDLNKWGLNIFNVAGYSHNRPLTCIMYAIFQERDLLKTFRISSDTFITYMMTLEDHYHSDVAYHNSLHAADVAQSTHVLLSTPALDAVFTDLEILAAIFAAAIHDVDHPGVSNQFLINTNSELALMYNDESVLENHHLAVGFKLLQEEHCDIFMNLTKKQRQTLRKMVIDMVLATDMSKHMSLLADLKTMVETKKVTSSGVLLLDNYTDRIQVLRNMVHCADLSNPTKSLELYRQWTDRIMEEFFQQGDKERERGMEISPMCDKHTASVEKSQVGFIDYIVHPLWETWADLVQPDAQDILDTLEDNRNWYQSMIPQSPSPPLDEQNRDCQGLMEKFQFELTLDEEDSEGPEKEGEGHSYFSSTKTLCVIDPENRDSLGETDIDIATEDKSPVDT
Summary of the method: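 Live HEK293 cells with a modified cyclic nucleotide-gated (CNG) channel report intracellular cAMP via membrane-potential dye fluorescence (ex 535/em 590 nm). Endogenous PDE-IV was targeted. Compounds were tested at up to 22.9 uM final; RO 20-1724 100 uM served as control.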

[8] = target: Guanine nucleotide-binding protein G(i) subunit alpha-1 (Homo sapiens) (UniProt P63096); assay: qHTS Assay for Inhibitors of RGS12 GoLoco Motif Activity (Green Fluorophore) (AID 879); details: Galphai1/FITC-RGS12 GoLoco peptide, fluorescence polarization; series mostly up to 57.1 µM;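 further: 0% = labeled peptide with Gαi1 and full inhibition = labeled peptide alone without protein; negative values mean loss of peptide binding seen as reduced polarization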
Sequence of Guanine nucleotide-binding protein G(i) subunit alpha-1 (Homo sapiens) (P63096 whole entry, looked up): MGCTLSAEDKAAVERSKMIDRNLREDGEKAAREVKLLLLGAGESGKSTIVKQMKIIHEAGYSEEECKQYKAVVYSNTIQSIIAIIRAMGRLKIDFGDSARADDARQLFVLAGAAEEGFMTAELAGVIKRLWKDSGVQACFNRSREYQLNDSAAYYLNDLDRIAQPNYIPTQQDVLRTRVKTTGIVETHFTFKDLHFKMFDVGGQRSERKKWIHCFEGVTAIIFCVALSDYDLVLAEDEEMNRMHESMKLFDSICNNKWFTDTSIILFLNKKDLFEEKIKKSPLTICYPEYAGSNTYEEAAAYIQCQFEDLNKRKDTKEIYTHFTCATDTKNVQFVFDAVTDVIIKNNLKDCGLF
Summary of the method: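 Fluorescence polarization assay: 50 nM Gαi1 with 10 nM FITC-labeled RGS12 GoLoco peptide in 10 mM Tris pH 7.5, 150 mM NaCl, 0.1 mM GDP, 0.05% NP40, 10 min at room temperature with compound.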

[9] = target: Cytochrome P450 2C9 (Homo sapiens) (UniProt P11712); assay: qHTS Assay for Inhibitors and Substrates of Cytochrome P450 2C9 (AID 883); details: recombinant CYP2C9, luciferin-H luminescence, 60 min; series mostly up to 57.1 µM; further: on the % scale 0 is the no-effect control and ±100 the full control effect; nearly all actives have a fitted effect of over 60% in size
Sequence of Cytochrome P450 2C9 (Homo sapiens) (P11712 whole entry, looked up): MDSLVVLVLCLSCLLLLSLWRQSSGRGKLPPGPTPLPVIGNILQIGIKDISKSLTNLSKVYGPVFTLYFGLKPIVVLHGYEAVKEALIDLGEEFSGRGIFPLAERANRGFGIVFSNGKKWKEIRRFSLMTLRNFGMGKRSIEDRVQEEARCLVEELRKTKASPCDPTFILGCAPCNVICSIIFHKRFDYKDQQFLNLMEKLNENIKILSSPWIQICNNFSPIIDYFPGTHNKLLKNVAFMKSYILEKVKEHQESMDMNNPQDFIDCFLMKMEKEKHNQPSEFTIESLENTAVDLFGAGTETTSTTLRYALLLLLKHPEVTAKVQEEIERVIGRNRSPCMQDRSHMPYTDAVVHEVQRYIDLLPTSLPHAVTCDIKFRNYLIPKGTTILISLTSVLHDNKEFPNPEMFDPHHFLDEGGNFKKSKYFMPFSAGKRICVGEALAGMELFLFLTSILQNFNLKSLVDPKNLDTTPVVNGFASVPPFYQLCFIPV
Summary of the method: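 CYP2C9 deoxyluciferin hydroxylation, 37C, 60 min with NADPH regeneration; 10nM enzyme, 100uM Luciferin-H (KM). Glo detection reagent stopped reaction; luminescence normalized to sulphaphenazole (57uM) full inhibition.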

[10] = target: Cytochrome P450 3A4 (Homo sapiens) (UniProt P08684); assay: qHTS Assay for Activators of Cytochrome P450 3A4 (AID 885); details: recombinant CYP3A4, Luciferin-PPXE luminescence, 60 min; series mostly up to 57.1 µM; further: nearly all actives have a fitted effect of over 65% in size
Sequence of Cytochrome P450 3A4 (Homo sapiens) (P08684 whole entry, looked up): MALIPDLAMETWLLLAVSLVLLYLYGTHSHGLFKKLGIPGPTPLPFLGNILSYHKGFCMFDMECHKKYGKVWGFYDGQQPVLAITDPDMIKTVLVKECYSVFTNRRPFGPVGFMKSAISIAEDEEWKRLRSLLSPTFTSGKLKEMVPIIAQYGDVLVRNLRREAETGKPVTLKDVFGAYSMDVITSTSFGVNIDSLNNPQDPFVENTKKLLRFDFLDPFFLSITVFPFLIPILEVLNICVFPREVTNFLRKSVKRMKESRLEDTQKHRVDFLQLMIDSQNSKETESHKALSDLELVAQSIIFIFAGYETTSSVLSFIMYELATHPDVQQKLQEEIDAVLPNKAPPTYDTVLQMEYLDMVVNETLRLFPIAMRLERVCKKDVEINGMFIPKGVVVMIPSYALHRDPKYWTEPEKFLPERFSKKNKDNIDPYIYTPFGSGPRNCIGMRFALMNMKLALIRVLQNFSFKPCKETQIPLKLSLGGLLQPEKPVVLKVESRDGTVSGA
Summary of the method: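 Quantitative HTS format: compounds preincubated with 20nM human CYP3A4 and Luciferin-PPXE substrate at KM, reaction started by NADPH regeneration, stopped after 60 min, luciferase luminescence read 20 min later.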

[11] = target: Pyruvate kinase (Leishmania mexicana) (UniProt Q27686); assay: qHTS Validation Assay for Inhibitors of Leishmania Mexicana Pyruvate Kinase (AID 945);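 further: 0% = DMSO only neutral control wells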; details: purified L. mexicana pyruvate kinase, enzyme activity, E451W mutant enzyme; series mostly up to 57.5 µM
Sequence of Pyruvate kinase (Leishmania mexicana) (Q27686 2-499 E452W): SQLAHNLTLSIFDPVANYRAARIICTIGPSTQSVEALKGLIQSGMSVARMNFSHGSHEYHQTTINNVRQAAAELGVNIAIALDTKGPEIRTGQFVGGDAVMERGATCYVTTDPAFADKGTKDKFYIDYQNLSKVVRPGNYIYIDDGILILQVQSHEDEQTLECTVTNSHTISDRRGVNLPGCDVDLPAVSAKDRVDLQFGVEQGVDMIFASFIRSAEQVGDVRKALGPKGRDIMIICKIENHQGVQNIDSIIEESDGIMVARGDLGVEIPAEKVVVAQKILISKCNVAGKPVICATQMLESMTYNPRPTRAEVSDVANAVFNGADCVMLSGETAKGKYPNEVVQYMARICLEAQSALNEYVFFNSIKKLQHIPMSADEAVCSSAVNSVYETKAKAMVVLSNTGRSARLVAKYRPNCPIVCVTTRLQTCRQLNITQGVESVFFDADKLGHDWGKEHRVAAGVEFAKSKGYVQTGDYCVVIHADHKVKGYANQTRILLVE
Summary of the method: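 Eight-point qHTS titrations; enzyme 0.2 nM LmPYK (E451W mutant); substrates 0.5 mM PEP, 0.1 mM ADP; 7 mM MgCl2; 1 h room temperature; PKLight luminescence normalized to neutral control.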

[12] = target: Alpha-galactosidase A (Homo sapiens) (UniProt P06280); assay: Counterscreen for Glucocerebrosidase Inhibitors: qHTS Assay for Human alpha-Galactosidase at pH 4.5 (AID 992); details: purified enzyme, fluorogenic substrate; series mostly up to 76.9 µM; further: 0% is about no effect
Sequence of Alpha-galactosidase A (Homo sapiens) (P06280 whole entry, looked up): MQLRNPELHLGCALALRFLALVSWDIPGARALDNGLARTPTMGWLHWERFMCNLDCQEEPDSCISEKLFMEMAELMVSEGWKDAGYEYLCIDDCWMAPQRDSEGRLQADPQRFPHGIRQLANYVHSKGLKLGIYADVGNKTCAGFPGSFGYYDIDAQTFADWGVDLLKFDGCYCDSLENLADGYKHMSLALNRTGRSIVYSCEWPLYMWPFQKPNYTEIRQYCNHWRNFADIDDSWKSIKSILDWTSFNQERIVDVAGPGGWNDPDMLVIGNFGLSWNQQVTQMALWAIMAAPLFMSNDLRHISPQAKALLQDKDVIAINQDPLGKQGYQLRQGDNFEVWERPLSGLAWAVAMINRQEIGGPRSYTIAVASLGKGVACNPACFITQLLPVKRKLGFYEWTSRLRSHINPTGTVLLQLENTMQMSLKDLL
Summary of the method: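 Read-out is 4-methylumbelliferone fluorescence (365 nm excitation, 440 nm emission) after a pH 10 NaOH/glycine stop. Reactions held 2 nM enzyme and 80 uM substrate at pH 4.5 for 20 min at room temperature.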

[13] = target: alpha-glucosidase (Oryza sativa, rice) (UniProt Q653V4); assay: Counterscreen for Glucocerebrosidase Inhibitors: qHTS Assay for Rice alpha-Glucosidase at pH 5.0 (AID 997); details: rice alpha-glucosidase enzyme activity; series mostly up to 76.9 µM;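 further: 0% = full activity with enzyme and -100% = basal without enzyme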
Summary of the method: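 Rice alpha-glucosidase (4 nM final) with 400 uM 4-methylumbelliferyl-alpha-D-glucopyranoside in citrate buffer pH 5.0, 20 min at room temperature, stopped at pH 10; fluorescence 365/440 nm, compounds 0.7 nM–77 uM, AC50 from Hill fits.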

[14] = Validation of Assay for Modulators of Lamin A Splicing (AID 1459; active means well fitted curve in the direction sought with a large enough effect in the signal ratio; the % refers to the signal ratio;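 further: cells exposed to compound for two days before reading; 0% is about no effect; ratio rise marks activators and ratio drop marks inhibitors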); details: Lamin A splicing dual RFP/GFP fluorescence reporter; series mostly up to 9.22 µM
Summary of the method: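 S3 HeLa cells stably expressing a lamin A-EGFP splicing minigene and DsRed2 were seeded at 600 cells/well in Opti-MEM with 2% FBS, pin-dosed, and incubated 48 hrs at 37 °C, 5% CO2. Laser-scanning cytometry (488 nm) gave GFP/RFP total intensity ratio.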

[15] = target: DNA repair nuclease/redox regulator APEX1 (Homo sapiens) (UniProt P27695); assay: qHTS Validation Assay for Inhibitors of the Human Apurinic/apyrimidinic Endonuclease 1 (APE1) (AID 1705); details: purified APE1 endonuclease activity, fluorescence, titration; series mostly up to 57.1 µM
Sequence of DNA repair nuclease/redox regulator APEX1 (Homo sapiens) (P27695 whole entry, looked up): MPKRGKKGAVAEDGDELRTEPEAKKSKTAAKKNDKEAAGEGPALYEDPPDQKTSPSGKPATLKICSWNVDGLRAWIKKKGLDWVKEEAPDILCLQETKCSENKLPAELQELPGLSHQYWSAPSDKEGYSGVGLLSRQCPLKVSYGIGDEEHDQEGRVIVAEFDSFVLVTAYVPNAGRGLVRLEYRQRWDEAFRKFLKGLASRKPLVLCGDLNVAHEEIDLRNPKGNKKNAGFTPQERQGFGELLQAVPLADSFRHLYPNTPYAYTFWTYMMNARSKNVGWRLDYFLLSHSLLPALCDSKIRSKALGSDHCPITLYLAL
Summary of the method: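 Human APE1 was preincubated with compound for 15 min at room temperature, then 50 nM (final) THF-abasic double-stranded DNA substrate bearing 5'-TAMRA and 3'-BHQ-2 was added. Incision-driven fluorescence rise (ex 525/em 598 nm) was read kinetically.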

[16] = Counterscreen for APE1 Inhibitors: Fluorescent Dye Displacement Validation Assay (AID 1707); details: fluorescent dye displacement from DNA; series mostly up to 57.1 µM;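 further: plate controls were ThO with dsDNA and no compound for no effect and ThO without dsDNA for full effect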
Summary of the method: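 ThO 250 nM + dsDNA 50 nM (THF abasic site, 5'-TAMRA), Tris-HCl pH7.5/50mM NaCl/2 mM MgCl2/0.01% Tween-20; compounds pin-transferred; ex 480/em 540 nm endpoint. Neutral = no compound; no-DNA ThO wells = negative control.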

[17] = target: Endonuclease 4 (Escherichia coli (strain K12)) (UniProt P0A6C1); assay: Counterscreen for APE1 Inhibitors: qHTS Validation Assay for Inhibitors of Endonuclease IV (AID 1708); further: on the % scale 0 is the no-effect control and ±100 the full control effect; details: E. coli endonuclease IV, DNA cleavage fluorescence; series mostly up to 57.1 µM
Summary of the method: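 Concentration-response counterscreen run identically to the APE1 assay: 15 min room-temperature preincubation of 2 nM enzyme with compound, reaction started with 50 nM quenched abasic DNA, progress taken from kinetic fluorescence.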

[18] = qHTS for differential inhibitors of proliferation of Plasmodium falciparum line 7G8 (AID 1815); details: Plasmodium falciparum 7G8 proliferation inhibition; series mostly up to 28.7 µM;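 further: potency means the concentration at half of the fitted maximal effect; parasite growth measured after three days of incubation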

COc1[nH]c2ccc(F)cc2c1C(=O)OCC1CCN(CCNS(C)(=O)=O)CC1
inactive: activity change, negative = inhibition [1] 1.52% | Potency [2] | activity change, negative = inhibition [3] 0.0444% | activity, negative = inhibition [4] 16.9% | Potency [5] > 46 µM | Potency [6] | Potency [7] | outcome [8] | Potency [9] | Potency [10] | Potency [11] | outcome [12] | outcome [13] | outcome [14] | Potency [15] | Potency [16] | Potency [17]
active: Potency [18] 7.94 µM
